The text below walks through data of PubChem BioAssay (Tox21).

Unmarked numbers belong to inactive results. Records with an inconclusive call do not appear. Active and inactive are the calls of the source. Unless noted, calls follow the shape of the dose curve; as a rule, active = well fitted curve in the direction sought with a large enough effect in the repeat runs; inconclusive = weak or mixed curves; inactive = no such curve, though single readings can be large; an effect the other way counts as inactive or inconclusive.

Experiment [1] can be described thus: qHTS assay to identify small molecule agonists of the hypoxia (HIF-1) signaling pathway - cell viability counter screen (AID 1224844; calls by dose curve; also: nearly all actives have a fitted effect of over 50% in size; also: potency is read from the fitted curve at half-maximal effect). The procedure, abridged: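 HRE-bla ME-180; 0.5% dFBS; cpd 17 h, 37C, 5% CO2; CellTiter-Glo lum., 30 min RT, post-FRET read, same wells.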
Experiment [2] in a line: qHTS assay to identify small molecule agonists of H2AX (AID 1224845; active = well fitted activation curve with a large enough effect in the signal ratio in the repeat runs, not every such curve was filed as active; the % refers to the signal ratio). The procedure, abridged: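 Wild-type CHO-K1 cells plated overnight, then exposed 3 hr at 37C to compounds at 15 concentrations (0.76% DMSO). Lysed, then HTRF anti-pH2AX(S139)-cryptate/anti-H2AX-d2 detection after 24 hr at room temperature; emissions 665 and 620 nm.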
A short description of experiment [3]: qHTS assay to identify small molecule agonists of the hypoxia (HIF-1) signaling pathway (AID 1224846; active = well fitted activation curve with a large enough effect in the signal ratio in the repeat runs, not every such curve was filed as active; the % refers to the signal ratio). The essentials:
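Reporter induction in HRE-bla ME-180 cells is taken as agonism: cells sit 5 hrs after plating, receive compounds or DMSO only, incubate 17 hrs at 37C under 5% CO2, and are loaded with CCF4-AM for beta-lactamase FRET measurement.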
In general terms: In qHTS, concentration-response curves come from the screen itself.

Experiment [4] can be described thus: qHTS assay to identify small molecule agonists of H2AX - cell viability counter screen (AID 1224847; calls by dose curve; also: nearly all actives have a fitted effect of over 30% in size; also: potency is read from the fitted curve at half-maximal effect). The essentials: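 CHO-K1 cells plated overnight at 37C, then exposed 3 h at 37C to compounds at 15 concentrations (0.76% DMSO final). Viability by CellTiter-Glo luminescence after 30 min at room temperature.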
Experiment [5] is described as follows: qHTS assay to identify small molecule antagonists of the estrogen related receptor (ERR) signaling pathway from Tox21 library (AID 1224848). Also: nearly all actives have a fitted effect of over 50% in size. The essentials:
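Tox21 10K compounds in DMSO tested for ERR pathway antagonism in NTP's ERR cell line; 18 h, 37 C exposure; ONE-Glo luminescence.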

Experiment [6] in a line: qHTS assay to identify small molecule agonists of the estrogen related receptor (ERR) signaling pathway from Tox21 library (AID 1224849; calls by dose curve; also: nearly all actives have a fitted effect of over 15% in size). The conditions noted are these: ERR reporter cell line, ONE-Glo luciferase, 18 h; at 92.4 µM (top of the series) unless noted. The procedure, abridged: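 Tox21 compounds tested for ERR agonism in an NTP reporter cell line: 18 h treatment at 37 C, then ONE-Glo luminescence.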

Experiment [7] is described as follows: qHTS RealTime-Glo MT Cell Viability Assay in HepG2 cells - 24 hour (AID 1224867). Also: nearly all actives have a fitted effect of over 50% in size. The essentials:
(§1)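 HepG2 suspension premixed with RealTime-Glo reagents is plated at 600 cells per well and left 5 h at 37 C/5% CO2. Compounds in DMSO then go in, and bioluminescence reflecting viable cell number is recorded over 40 h.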

Experiment [8] is described as follows: qHTS RealTime-Glo MT Cell Viability Assay in HEK293 cells - 32 hour (AID 1224868). Also: top concentration of the series differs between compounds; nearly all actives have a fitted effect of over 50% in size. The procedure, abridged: (§2)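 Reads taken at 0, 8, 16, 24, 32 and 40 h from the same wells. HEK293 cells (600/well) carried RealTime-Glo reagents from seeding, with compound added after a 5 h settle at 37 C.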
Experiment [9] is described as follows: A CellTox Green Cytotoxicity Assay to monitor cytotoxicity in HEK293 cells - 0 hour (AID 1224869). Also: nearly all actives have a fitted effect of over 50% in size. The essentials:
(§3)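 Tox21 screen in HEK293: membrane-impermeant cyanine dye fluoresces on binding dead-cell DNA; compound pinned 5 h post-seeding, plates held at 37 C, signal read repeatedly through 40 h.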

Experiment [10] in a line: qHTS RealTime-Glo MT Cell Viability Assay in HepG2 cells - 40 hour (AID 1224870). Also: nearly all actives have a fitted effect of over 50% in size. The essentials: (§4)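 HepG2 cells mixed with RealTime-Glo MT reagents (NanoLuc plus cell-permeant prosubstrate) were seeded at 600 cells/well, incubated 5 h at 37 C/5% CO2, then pinned with compounds in DMSO; nonlytic luminescence tracked viability during 40 h treatment.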
Experiment [11] can be described thus: qHTS RealTime-Glo MT Cell Viability Assay in HEK293 cells - 16 hour (AID 1224872). The essentials: as §2
The nature of experiment [12]: qHTS RealTime-Glo MT Cell Viability Assay in HepG2 cells - 8 hour (AID 1224873). Also: nearly all actives have a fitted effect of over 55% in size. The procedure, abridged: as §4
Experiment [13] in a line: qHTS RealTime-Glo MT Cell Viability Assay in HEK293 cells - 40 hour (AID 1224874). Also: nearly all actives have a fitted effect of over 50% in size. The conditions noted are these: RealTime-Glo luminescence; max response: hits give low values. The essentials:
(§5)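 HEK293 + NanoLuc + prosubstrate, 600 cells/well; 5 h, 37 C/5% CO2; compound 23 nL in DMSO by pintool; 37 C; luminescence read at 0, 8, 16, 24, 32 and 40 h time points.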

Experiment [14] in a line: A CellTox Green Cytotoxicity Assay to monitor cytotoxicity in HEK293 cells - 24 hour (AID 1224875). Also: nearly all actives have a fitted effect of over 45% in size. The essentials:
as §3

Experiment [15] is described as follows: A CellTox Green Cytotoxicity Assay to monitor cytotoxicity in HepG2 cells - 16 hour (AID 1224876). Also: nearly all actives have a fitted effect of over 45% in size. The procedure, abridged: (§6)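 Measurements at 0, 8, 16, 24, 32 and 40 h of treatment captured CellTox Green fluorescence in HepG2 cells that had been co-plated with reagent and preincubated 5 h at 37 C/5% CO2.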
Experiment [16] can be described thus: qHTS RealTime-Glo MT Cell Viability Assay in HepG2 cells - 32 hour (AID 1224877). Also: nearly all actives have a fitted effect of over 55% in size. The procedure, abridged: as §1
The nature of experiment [17]: A CellTox Green Cytotoxicity Assay to monitor cytotoxicity in HepG2 cells - 24 hour (AID 1224878). Also: nearly all actives have a fitted effect of over 45% in size. The procedure, abridged:
as §6

Experiment [18] in a line: A CellTox Green Cytotoxicity Assay to monitor cytotoxicity in HepG2 cells - 40 hour (AID 1224879). Also: nearly all actives have a fitted effect of over 40% in size. The essentials: as §6
Experiment [19] is described as follows: qHTS RealTime-Glo MT Cell Viability Assay in HEK293 cells - 0 hour (AID 1224880). Also: top concentration of the series differs between compounds; nearly all actives have a fitted effect of over 45% in size. The essentials:
as §5

A short description of experiment [20]: A CellTox Green Cytotoxicity Assay to monitor cytotoxicity in HEK293 cells - 40 hour (AID 1224871). Also: nearly all actives have a fitted effect of over 45% in size. The procedure, abridged:
as §3
% is scaled to controls: 0 for no effect and ±100 for the full control effect.

For the compound `CCS(=O)(=O)c1cccnc1S(=O)(=O)NC(=O)Nc1nc(OC)cc(OC)n1`, the Potency entry in experiment [1], in experiment [2], in experiment [4], in experiment [5], in experiment [7] and in [8] was “inactive” in each case. For the same compound, the Potency entry in [9], in experiment [10], in [11], in experiment [12], in experiment [14] and in experiment [15] was “inactive” throughout. Besides, the Potency result in experiment [16], in experiment [17], in [18] and in [19] was “inactive” each time. The outcome in experiment [3] was inactive. In addition, the activity change, positive = activation in experiment [6] was 6.39%. Also, the max response in experiment [13] was 6.92%.
For the compound `CCC(C)c1cc(C(C)(C)C)cc(-n2nc3ccccc3n2)c1O` (centres undefined), in experiment [1], the Potency was 19 µM (active). The Potency result in experiment [2], in experiment [4], in experiment [5], in [8], in [9] and in experiment [10] was “inactive” in each case. Besides, the Potency result in [20], in experiment [11], in experiment [12], in experiment [14], in [16] and in experiment [17] was “inactive” each time. The Potency result in experiment [18] and in experiment [19] was “inactive” each time. In addition, the compound was called inactive in [3]. Further, the activity change, positive = activation in experiment [6] is -0.703% [at 42.5 µM]. Also, the max response in experiment [13] is 9.2%.
As for `CN(C)C1CSSSC1`, the Potency result in experiment [1], in [2], in experiment [4], in [5], in [7] and in experiment [8] was “inactive” each time. The Potency entry in [9], in experiment [10], in experiment [12], in [14], in experiment [15] and in [16] was “inactive” each time. Besides, the Potency entry in experiment [17], in experiment [18] and in [19] was “inactive” in each case. Besides, the call in experiment [3] was inactive. Further, the activity change, positive = activation in experiment [6] was -13.3%. Also, the max response in experiment [13] is 3.22%.
As to `Cc1ccc(CCl)cc1`, the Potency entry in [1], in [2], in experiment [4], in experiment [5], in experiment [7] and in [8] was “inactive” each time. Besides, the Potency result in experiment [9], in [10], in experiment [20], in experiment [11], in [12] and in experiment [14] was “inactive” in each case. Further, the Potency result in experiment [15], in experiment [16], in experiment [17], in experiment [18] and in experiment [19] was “inactive” each time. In addition, in [3], the outcome was inactive. Also, in [6], the activity change, positive = activation was -1.8%.
For the compound `ClC1=C(Cl)[C@]2(Cl)[C@@H]3[C@@H](Cl)[C@H](Cl)C[C@@H]3[C@@]1(Cl)C2(Cl)Cl`, the Potency entry in experiment [1], in [2], in [4], in [5], in experiment [7] and in experiment [8] was “inactive” throughout. The Potency entry in experiment [10], in [11], in experiment [12], in experiment [16], in experiment [17] and in [18] was “inactive” throughout. The Potency result in experiment [19] is “inactive”. Further, in experiment [3], the compound was classed as inactive. Moreover, in [6], the activity change, positive = activation is -5.06%.
Consider `Nc1ccc(Cl)cc1C(=O)c1ccccc1`, for which the Potency result in experiment [1], in experiment [2], in [5], in experiment [7], in experiment [9] and in experiment [10] was “inactive” throughout. Further, the Potency result in experiment [12], in experiment [15], in experiment [16], in experiment [17], in experiment [18] and in experiment [19] was “inactive” each time. In addition, the compound was classed as inactive in experiment [3]. Also, in experiment [4], the Potency was 101 µM (active). For the same compound, the activity change, positive = activation in experiment [6] was 3.06%.
Regarding `CC(C)CC(C)N` (centres undefined), the Potency result in experiment [1], in [2], in [4], in experiment [5], in [7] and in [8] was “inactive” throughout. In addition, the Potency entry in [9], in experiment [10], in experiment [20], in experiment [11], in experiment [12] and in experiment [14] was “inactive” in each case. Moreover, the Potency entry in experiment [15], in experiment [16], in [17], in [18] and in experiment [19] was “inactive” throughout. The call in [3] was inactive. Also, in [6], the activity change, positive = activation is 0.671%. Moreover, in experiment [13], the max response was 4.09%.
